The source made the active and inactive calls. The calls were made as follows: active = hit-call score of the fitted dose curve at least 0.9, where 1 is the maximum; inactive = score below 0.9.
Tests used:
[1] = ATG_CMV_CIS: Attagene CIS-FACTORIAL HepG2 Assay for human CMV (Internal Marker) (AID 2282928); conditions: HepG2 CMV promoter reporter, transcription factor profiling; actives raise or lower the signal;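 also: endpoint acts as a background internal control marker rather than a target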
Method in brief: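 Bidirectional fits against DMSO are applied to reporter mRNA, read by RT-PCR with capillary electrophoresis, from HepG2 cells exposed 24 h. The endpoint serves as an internal CMV background marker within the cis-factorial reporter panel.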

[2] = target: Aryl hydrocarbon receptor (Homo sapiens) (UniProt P35869); test: ATG_Ahr_CIS: Attagene CIS-FACTORIAL HepG2 Assay for human Aryl Hydrocarbon Receptor (Ahr) (AID 2282930); conditions: HepG2 AhR cis-factorial reporter transcription; actives raise or lower the signal
Aryl hydrocarbon receptor (Homo sapiens), sequence (P35869 whole entry, looked up): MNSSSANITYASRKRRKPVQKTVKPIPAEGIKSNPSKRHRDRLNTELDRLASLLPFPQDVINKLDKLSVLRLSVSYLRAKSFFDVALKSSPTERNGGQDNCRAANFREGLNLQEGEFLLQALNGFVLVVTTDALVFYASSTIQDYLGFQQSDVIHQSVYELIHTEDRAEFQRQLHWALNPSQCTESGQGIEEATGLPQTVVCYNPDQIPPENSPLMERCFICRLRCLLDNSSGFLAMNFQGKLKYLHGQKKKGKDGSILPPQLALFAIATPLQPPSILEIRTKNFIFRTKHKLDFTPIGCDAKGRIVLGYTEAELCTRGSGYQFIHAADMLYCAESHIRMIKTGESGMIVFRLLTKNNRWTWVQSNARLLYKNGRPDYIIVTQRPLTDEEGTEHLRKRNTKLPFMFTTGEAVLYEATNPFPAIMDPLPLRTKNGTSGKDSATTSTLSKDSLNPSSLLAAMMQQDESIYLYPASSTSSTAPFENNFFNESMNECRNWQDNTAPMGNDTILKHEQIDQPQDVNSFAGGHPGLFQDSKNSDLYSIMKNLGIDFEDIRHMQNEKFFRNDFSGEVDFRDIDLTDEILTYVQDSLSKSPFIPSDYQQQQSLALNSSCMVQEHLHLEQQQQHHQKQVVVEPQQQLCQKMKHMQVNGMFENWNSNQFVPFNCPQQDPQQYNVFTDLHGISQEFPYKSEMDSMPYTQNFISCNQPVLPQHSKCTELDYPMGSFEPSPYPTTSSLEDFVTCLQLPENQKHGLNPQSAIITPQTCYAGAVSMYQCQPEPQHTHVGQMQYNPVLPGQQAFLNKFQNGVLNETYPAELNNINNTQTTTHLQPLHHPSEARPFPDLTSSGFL
Method in brief: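 HepG2 cells transiently transfected with cis-element-driven multiplexed reporter transcription units; endogenous transcription factor activity measured as reporter mRNA 24 h after dosing. RT-PCR, 6-FAM labelling, HpaI digestion, capillary electrophoresis; bidirectional fitting versus DMSO baseline.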

[3] = ATG_AP_1_CIS: Attagene CIS-FACTORIAL HepG2 Assay for human Activator Protein 1 (AP-1) (AID 2282931); conditions: HepG2 Attagene cis-factorial AP-1 reporter mRNA; actives raise or lower the signal
Method in brief: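 After 24 h incubation with test chemical, RNA from transfected HepG2 cells was reverse-transcribed, amplified, fluorescently labelled and digested before capillary electrophoresis. Reporters were driven by cis-regulatory promoters; activity fitted bidirectionally versus DMSO.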

[4] = ATG_AP_2_CIS: Attagene CIS-FACTORIAL HepG2 Assay for human Activator Protein 2 (AP-2) (AID 2282932); conditions: HepG2 AP-2 cis-reporter, Attagene transcription factor profiling; actives raise or lower the signal
Method in brief: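 Cells (HepG2) transfected with promoter-driven reporter constructs, treated 24 h. Total RNA reverse-transcribed, reporter cDNA PCR-amplified, FAM-labelled by primer extension, digested, resolved by capillary electrophoresis. Activity fitted both directions versus DMSO.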

[5] = ATG_BRE_CIS: Attagene CIS-FACTORIAL HepG2 Assay for human Bone Morphogenetic Protein (BMP) Response Element (BRE) (AID 2282933); conditions: HepG2 BMP response element reporter, Attagene transcription factor profiling; actives raise or lower the signal
Method in brief: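 After a 24 h chemical treatment, transiently transfected HepG2 cells were lysed for RNA; reporter transcripts were quantified by fluorescent RT-PCR and capillary electrophoresis, normalised to DMSO.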

[6] = target: Retinoic acid receptor alpha (Homo sapiens) (UniProt P10276); test: ATG_DR5_RAR_CIS: Attagene CIS-FACTORIAL HepG2 Assay for human Retinoic Acid Receptor Alpha (RARE), DR5 submotif (AID 2282934); conditions: HepG2 Attagene cis-factorial RARE DR5 reporter, mRNA; actives raise or lower the signal;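 as to AC50: reporter responds to endogenous RAR alpha beta and gamma in HepG2 not RARA alone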
Retinoic acid receptor alpha (Homo sapiens), sequence (P10276 whole entry, looked up): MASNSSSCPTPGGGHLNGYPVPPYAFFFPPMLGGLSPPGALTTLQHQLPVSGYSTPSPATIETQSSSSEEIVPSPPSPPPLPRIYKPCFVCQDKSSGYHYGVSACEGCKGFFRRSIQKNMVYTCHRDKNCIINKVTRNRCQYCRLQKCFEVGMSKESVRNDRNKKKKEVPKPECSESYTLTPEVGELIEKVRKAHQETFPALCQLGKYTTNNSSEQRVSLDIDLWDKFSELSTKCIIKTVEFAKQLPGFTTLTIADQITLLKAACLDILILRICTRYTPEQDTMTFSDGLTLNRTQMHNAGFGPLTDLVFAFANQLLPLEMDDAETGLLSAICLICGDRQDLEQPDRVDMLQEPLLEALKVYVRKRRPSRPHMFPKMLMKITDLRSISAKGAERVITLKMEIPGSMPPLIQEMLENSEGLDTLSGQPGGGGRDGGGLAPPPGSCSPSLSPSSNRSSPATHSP
Method in brief: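 HepG2 cells transiently transfected with multiplexed reporter units under cis (DR5 RARE) promoters, so endogenous transcription factor activity is measured. After 24 h compound exposure, reporter mRNA is quantified by RT-PCR with fluorescent labelling and capillary electrophoresis; bidirectional fitting versus DMSO.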

[7] = target: Transcription factor E2F1 (Homo sapiens) (UniProt Q01094); test: ATG_E2F_CIS: Attagene CIS-FACTORIAL HepG2 Assay for human E2F Transcription Factor 1 (AID 2282935); conditions: HepG2 Attagene cis-reporter, E2F reporter RNA transcripts; actives raise or lower the signal
Transcription factor E2F1 (Homo sapiens), sequence (Q01094 whole entry, looked up): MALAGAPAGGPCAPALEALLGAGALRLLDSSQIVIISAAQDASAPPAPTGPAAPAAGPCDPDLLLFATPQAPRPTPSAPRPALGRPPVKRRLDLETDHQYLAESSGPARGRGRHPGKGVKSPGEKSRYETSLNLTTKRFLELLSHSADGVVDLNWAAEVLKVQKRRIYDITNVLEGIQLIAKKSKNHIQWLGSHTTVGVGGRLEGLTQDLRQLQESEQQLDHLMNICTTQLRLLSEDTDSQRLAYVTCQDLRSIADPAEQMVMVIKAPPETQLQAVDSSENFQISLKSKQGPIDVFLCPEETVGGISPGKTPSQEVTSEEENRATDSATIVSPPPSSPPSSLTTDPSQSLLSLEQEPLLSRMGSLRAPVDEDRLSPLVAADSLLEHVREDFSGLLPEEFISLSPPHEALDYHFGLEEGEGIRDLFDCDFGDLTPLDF
Method in brief: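 First, HepG2 cells were transfected with reporter transcription units. Next, they were dosed for 24 h. Then RNA was isolated, converted to cDNA, PCR-amplified, FAM-labeled, HpaI-digested and analyzed by capillary electrophoresis.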

[8] = ATG_E_Box_CIS: Attagene CIS-FACTORIAL HepG2 Assay for human Enhancer Box (E-box) (AID 2282936); conditions: HepG2 E-box cis-reporter transcription, actives raise or lower the signal
Method in brief: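 Endogenous transcription factor activity was sensed in human HepG2 liver cells through transfected cis-promoter reporter units. After 24 h of dosing, total RNA was reverse-transcribed and reporter cDNA resolved by capillary electrophoresis.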

[9] = ATG_M_61_CIS: Attagene CIS-FACTORIAL HepG2 Assay for M61 Transcription Factor (Internal Marker) (AID 2282937); conditions: HepG2 Attagene CIS-FACTORIAL M61 internal marker reporter; actives raise or lower the signal
Method in brief: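 Using transiently transfected HepG2 liver cells, reporter transcript levels were assessed 24 h post-dosing by RT-PCR and capillary electrophoresis. Changes in either direction were fitted relative to DMSO controls.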

[10] = ATG_EGR_CIS: Attagene CIS-FACTORIAL HepG2 Assay for human Early Growth Response 1 (EGR1) (AID 2282938); conditions: HepG2 Attagene CIS-FACTORIAL EGR reporter mRNA; actives raise or lower the signal
Method in brief: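 Fluorescent capillary-electrophoresis signal of reporter cDNA fragments serves as read-out. HepG2 cells bear transiently transfected cis-promoter reporter units and are exposed 24 h; gain- or loss-of-signal is fitted against DMSO.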

[11] = ATG_Ets_CIS: Attagene CIS-FACTORIAL HepG2 Assay for human Erythroblast Transformation Specific (ETS) (AID 2282941); conditions: HepG2 ETS cis-reporter transcription, actives raise or lower the signal
Method in brief: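 Endogenous transcription factor activity read as reporter mRNA via RT-PCR and capillary electrophoresis, with gain or loss fitted bidirectionally against DMSO. Human HepG2 liver cells, transiently transfected CIS reporter constructs, 24 h exposure.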

[12] = target: Hepatocyte nuclear factor 3-beta (Homo sapiens) (UniProt Q9Y261); test: ATG_FoxA2_CIS: Attagene CIS-FACTORIAL HepG2 Assay for human Forkhead box A2 (FOXA2) (AID 2282942); conditions: HepG2 cis-reporter transcription factor activity, 24 h; actives raise or lower the signal
Hepatocyte nuclear factor 3-beta (Homo sapiens), sequence (Q9Y261 whole entry, looked up, the tested form may be a part): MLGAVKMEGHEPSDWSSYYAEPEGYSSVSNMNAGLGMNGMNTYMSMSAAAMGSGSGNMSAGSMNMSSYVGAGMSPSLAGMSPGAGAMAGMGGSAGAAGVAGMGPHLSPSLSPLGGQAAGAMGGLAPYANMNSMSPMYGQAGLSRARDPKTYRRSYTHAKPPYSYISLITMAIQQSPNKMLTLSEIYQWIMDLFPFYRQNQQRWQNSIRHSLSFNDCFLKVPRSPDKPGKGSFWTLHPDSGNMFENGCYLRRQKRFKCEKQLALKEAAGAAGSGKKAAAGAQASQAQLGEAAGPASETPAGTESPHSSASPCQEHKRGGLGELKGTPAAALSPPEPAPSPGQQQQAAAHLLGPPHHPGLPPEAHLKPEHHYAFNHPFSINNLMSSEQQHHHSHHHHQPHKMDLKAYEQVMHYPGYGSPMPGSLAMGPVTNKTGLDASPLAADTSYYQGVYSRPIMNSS
Method in brief: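 Fluorescence signal of reporter cDNA fragments, separated by capillary electrophoresis, reflects endogenous transcription factor activity in transfected HepG2 after 24 h. Both increases and decreases fitted against DMSO.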

[13] = ATG_FoxO_CIS: Attagene CIS-FACTORIAL HepG2 Assay for human Forkhead box O (FoxO) (AID 2282943); conditions: HepG2 Attagene cis-reporter, FoxO element, mRNA; actives raise or lower the signal
Method in brief: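 HepG2 cells transiently transfected with cis-promoter-driven multiple reporter transcription units; 24 h after chemical dosing, reporter mRNA quantified by RT-PCR, fluorescent primer extension, HpaI digestion and capillary electrophoresis. Bidirectional fitting versus DMSO baseline.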

[14] = ATG_GATA_CIS: Attagene CIS-FACTORIAL HepG2 Assay for human GATA Binding Protein (AID 2282944); conditions: HepG2 GATA cis-element reporter, Attagene multiplex mRNA; actives raise or lower the signal
Method in brief: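 Measures endogenous transcription factor-driven reporter mRNA in HepG2 cells transiently carrying cis-regulated constructs. 24 h dosing; RNA via oligo(dT) reverse transcription, PCR, HpaI digestion, capillary electrophoresis; fitted relative to DMSO.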

[15] = ATG_GLI_CIS: Attagene CIS-FACTORIAL HepG2 Assay for human Zinc Finger Protein GLI1 (AID 2282945); conditions: HepG2, Attagene cis-factorial reporter mRNA, GLI element; actives raise or lower the signal
Method in brief: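 HepG2 cells transiently transfected with cis-promoter multiplexed reporter units report endogenous transcription factor activity. After 24 h chemical exposure, reporter mRNA was quantified by RT-PCR, 6-FAM labelling, HpaI digestion and capillary electrophoresis, with bidirectional fitting against DMSO.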

[16] = ATG_GRE_CIS: Attagene CIS-FACTORIAL HepG2 Assay for human Glucocorticoid Response Elements (GRE) (AID 2282947); conditions: HepG2 GRE cis-reporter, Attagene multiplex mRNA; actives raise or lower the signal
Method in brief: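 Cells (HepG2) bearing transfected cis-promoter reporter transcription units were treated with chemical for 24 hours. Reporter mRNA was measured via RT-PCR with capillary electrophoresis, and activity was fitted in both directions relative to DMSO.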

[17] = ATG_M_19_CIS: Attagene CIS-FACTORIAL HepG2 Assay for M19 Transcription Factor (Internal Marker) (AID 2282939); conditions: HepG2 Attagene CIS-FACTORIAL M19 internal marker reporter; actives raise or lower the signal
Method in brief: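 In this multiplexed cell assay, transiently transfected HepG2 reporter units report endogenous transcription-factor activity; after 24 hours of treatment, labelled reporter cDNA fragments are quantified by capillary electrophoresis and fitted bidirectionally against DMSO.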

[18] = ATG_ERE_CIS: Attagene CIS-FACTORIAL HepG2 Assay for Estrogen Response Element (ERE) (AID 2282940); conditions: HepG2 ERE cis-reporter, Attagene RNA transcript; actives raise or lower the signal
Method in brief: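 Measuring endogenous transcription factor output, the assay doses transfected HepG2 cells for 24 hours and quantifies reporter transcripts by fluorescent RT-PCR and capillary electrophoresis, with DMSO as baseline.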

[19] = target: Bile acid receptor (Homo sapiens) (UniProt Q96RI1); test: ATG_IR1_CIS: Attagene CIS-FACTORIAL HepG2 Assay for human Nuclear Receptor Subfamily 1 Group H Member 4 (NR1H4), IR1 submotif (AID 2282946); conditions: IR1 reporter transcription, actives raise or lower the signal
Bile acid receptor (Homo sapiens), sequence (Q96RI1 whole entry, looked up): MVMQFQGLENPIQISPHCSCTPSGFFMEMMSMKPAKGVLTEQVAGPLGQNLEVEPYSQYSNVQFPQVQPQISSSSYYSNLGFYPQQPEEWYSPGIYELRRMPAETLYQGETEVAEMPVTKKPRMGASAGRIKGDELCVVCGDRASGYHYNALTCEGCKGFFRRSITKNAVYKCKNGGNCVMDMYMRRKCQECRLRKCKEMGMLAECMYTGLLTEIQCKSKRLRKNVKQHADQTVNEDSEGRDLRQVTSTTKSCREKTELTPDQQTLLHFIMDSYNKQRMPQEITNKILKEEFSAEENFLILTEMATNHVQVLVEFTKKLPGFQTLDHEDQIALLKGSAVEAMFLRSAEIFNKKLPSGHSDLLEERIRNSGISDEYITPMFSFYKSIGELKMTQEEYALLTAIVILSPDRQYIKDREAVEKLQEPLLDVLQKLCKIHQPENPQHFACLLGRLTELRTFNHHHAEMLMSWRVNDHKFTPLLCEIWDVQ
Method in brief: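 Readout: reporter transcript levels by RT-PCR with fluorescent capillary electrophoresis, from HepG2 cells transiently transfected with multiplexed cis-regulated reporters and dosed 24 h. Gain- or loss-of-signal fitted versus DMSO negative control.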

Measured: AC50

CS(=O)(=O)c1ccc(C(=O)C2C(=O)CCCC2=O)c(Cl)c1COCC(F)(F)F
not listed: [17] | [18] | [19]
inactive: all other assays above

O=C(CCl)Nc1ccccc1
inactive: [1] | [2] | [3] | [6] | [9] | [18] | [11] | [12]
active: [5] 5.35 µM | [7] 147 µM | [8] 73.5 µM | [10] 44.4 µM | [17] 167 µM | [14] 161 µM | [15] 25.5 µM | [19] 54.4 µM | [16] 177 µM

CC1(C)COP(Oc2ccccc2)OC1
not listed: [4] | [18] | [19]
inactive: all other assays above

Clc1cccc(Cl)c1Cl
not listed: [10] | [16] | [18] | [19]
inactive: all other assays above

CCN(N=O)C(N)=O
inactive: all assays above

Cc1ccc(OP(=O)(Oc2ccc(C)cc2C)Oc2ccc(C)cc2C)c(C)c1
active: [8] 25.1 µM | [18] 5.48 µM | [15] 25.7 µM
not listed: [4] | [13]
inactive: all other assays above

O=[N+]([O-])c1cc([As](=O)(O)O)ccc1O
not listed: [4] | [19]
inactive: all other assays above

CC(C)(C)c1cc([N+](=O)[O-])cc(C(C)(C)C)c1O
active: [1] 1.77 µM | [3] 0.948 µM | [4] 16.3 µM | [5] 2.01 µM | [6] 2.85 µM | [11] 52.1 µM
not listed: [10] | [16]
inactive: all other assays above

Reference: PubChem BioAssay (EPA / NIEHS)
